According to PubChem BioAssay (NCI):
The panel holds about 79,000 compounds, 15% with a hit somewhere; the sample as a whole holds those more often. A number with no mark means an inactive call. The source made the active and inactive calls. Cut-off read from the data, not from the text of the source: active = growth inhibition above about 70%; inactive = the rest.

Experiments:
[1] = NCI Yeast Anticancer Drug Screen. Data for the rad50 strain (AID 155);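 note: 0% = growth of vehicle-only cultures of the same strain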; settings: S. cerevisiae rad50 strain growth inhibition; at 50.0 µM; stronger effect = higher value
In short: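 Vehicle-treated cultures provide the reference for the growth inhibition reported for compound-exposed, repair-deficient yeast.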

[2] = NCI Yeast Anticancer Drug Screen. Data for the mec2-1 strain (AID 157); settings: S. cerevisiae mec2-1 strain, at 50.0 µM, stronger effect = higher value
In short: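 mec2-1 yeast strain, carrying an alteration in DNA damage repair or cell cycle control, was exposed to compounds; growth inhibition was measured relative to vehicle-treated controls.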

[3] = NCI Yeast Anticancer Drug Screen. Data for the sgs1 mgt1 strain (AID 161);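 note: 0% = growth of cultures given vehicle only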; settings: S. cerevisiae sgs1 mgt1 strain, at 50.0 µM, stronger effect = higher value
In short: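 Yeast cells carrying a defined DNA-repair defect were exposed to test compounds. Growth inhibition was measured relative to vehicle-treated controls.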

[4] = NCI Yeast Anticancer Drug Screen. Data for the cln2 rad14 strain (AID 165);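 note: 0% = growth equal to vehicle treated cultures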; settings: S. cerevisiae cln2 rad14 strain, at 50.0 µM, stronger effect = higher value
In short: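 Yeast carrying cln2 and rad14 alterations (cell cycle control and DNA damage repair) were exposed to compounds. Growth inhibition was measured against vehicle-treated controls.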

[5] = NCI Yeast Anticancer Drug Screen. Data for the bub3 strain (AID 167); settings: S. cerevisiae bub3 mutant strain, at 50.0 µM, stronger effect = higher value
In short: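 Mutant yeast screening strain plus compound; vehicle-treated cultures serve as the 0% inhibition reference.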

[6] = NCI Yeast Anticancer Drug Screen. Data for the mlh1 rad18 strain (AID 175); settings: S. cerevisiae mlh1 rad18 strain growth inhibition; at 50.0 µM; stronger effect = higher value
In short: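 Growth inhibition of the yeast strain was measured after compound exposure and expressed relative to vehicle-treated controls. The strain carries defined defects in DNA damage repair.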

SMILES	growth inhibition [1]	growth inhibition [2]	growth inhibition [3]	growth inhibition [4]	growth inhibition [5]	growth inhibition [6]
CCCCOC(=O)c1ccc(OC(=O)Nc2ccc(Cl)cc2)cc1	10.4%	42.3%	39%	-11.2%	78.7% (active)	30.2%
CCOC(=O)c1ccc(NC(=O)Nc2cc(Cl)c(OC)cc2OC)cc1	75% (active)	90.7% (active)	94% (active)	91.8% (active)	76.1% (active)	85.8% (active)
CC(C)(C(N)=O)c1ccccc1	-28.1%	-3.85%	16.6%	-28.4%	-1.55%	-5.05%
COC1=C(OC)C(=O)c2cc(SC)c(=O)c(SC)cc2C1=O	-54.8%	-29.2%	-40.5%	-22.1%	-54.6%	-60.2%
CCCCCCCCCCCCC#N	-20.8%	-16.1%	-1.15%	-32.9%	-5.2%	7.85%
COc1cc(C2SCCCCCCCCCCSC(c3ccc(O)c(OC)c3)SCCCCCCCCCCS2)ccc1O (stereo not drawn)	-24.6%	-24.8%	-29.2%	-18.9%	-30.2%	-6.9%
CC1=NC(C(=O)O)CC1C (stereo not drawn)	1.15%	4%	-5.35%	-7.7%	1.45%	-1.3%
COC(=O)CSc1n[nH]c(-c2ccccc2)n1	1.05%	-7.25%	7.2%	-1%	3.4%	-4.3%
CCCCCCCNc1nc(N)nc(Cl)n1	-0.15%	-4.6%	5.75%	8.75%	-9.4%	10.9%
CS[C@]12C(=O)C[C@@]3(C)[C@@H](CC[C@]3(O)C(=O)CO)[C@@H]1CCC1=CC(=O)CC[C@@]12C	-2.2%	-24%	-15.9%	28.7%	-54.8%	-20.4%
Clc1ccccc1C(Cl)c1ccccc1 (stereo not drawn)	3.3%	-14.2%	-5.95%	-21.6%	-10.7%	-6.25%
COc1cc(/C=C2\C=Nc3ccccc32)ccc1O	27.8%	23.9%	38%	20.3%	40.3%	35.7%
Cc1ccc(-c2cc(-c3ccco3)nc(N)n2)o1	-23.9%	-9.1%	10.6%	4.3%	5.45%	1.75%
Cc1cc(=O)[nH]c2c1CCCC2	-13.7%	10.8%	10%	-38.4%	-26.6%	8.25%
C=C1C(=O)O[C@@H]2C(=O)[C@@H](C)[C@@H]3C=CC(=O)[C@@]3(C)[C@@H](OC(=O)/C(C)=C\C)[C@H]12	-2.4%	-14.3%	8.8%	10.7%	7.4%	27.1%
O=C(NC1CCCCC1C1CCCCC1)c1ccc(Cl)cc1 (stereo not drawn)	1.55%	2.5%	-1.3%	-10.9%	7.15%	6.45%
Nc1ccc(S(=O)(=O)N(CCO)CCO)cc1	-2.65%	-28.2%	-20.9%	-6.95%	-18.8%	-12.3%
CCC(C=NCCBr)(CCC(=O)OC)CCC(=O)OC	-7.9%	16.2%	-13.9%	-8.4%	12.4%	10.2%
CC[N+](C)(C)CC(O)(O)C(F)F	-28.1%	-32.7%	-17.1%	2.25%	-26.8%	-16.2%

SMILES	growth inhibition [1]	growth inhibition [2]	growth inhibition [3]	growth inhibition [4]	growth inhibition [5]	growth inhibition [6]
Cc1c2ccccc2nc(CS(=O)(=O)c2ccccc2)[n+]1[O-]	-26.1%	-13.2%	-4.95%	-60.5%	-16.4%	-6.1%
O=S1(=O)COc2ccccc2-c2ncncc21	10.2%	-9.85%	-2.35%	31.2%	-2.6%	-11.8%
O=C1OCCC1=P(c1ccccc1)(c1ccccc1)c1ccccc1	-5.6%	-30.9%	6.9%	9.45%	-7.4%	-4.85%
CC(C=O)CCC(C)(O)C=O (stereo not drawn)	-9.4%	-7.8%	-7%	8.65%	-10.5%	1.45%
CC(N)(C(=O)O)c1ccccc1 (stereo not drawn)	-2.45%	-2.45%	18.6%	-25.2%	-13.9%	-21.4%
CC(=O)c1c(N)n(C)c(=O)n(C)c1=O	36%	2.9%	3.55%	-47.1%	-14.6%	17.4%
Cc1ccc(I)cc1	-59.4%	-32.6%	-33.9%	-7.5%	-2.9%	-19.1%
CC(=O)C(C)O (stereo not drawn)	-27.8%	-18.8%	-15.2%	-0.95%	-21.4%	-21.1%
C[C@]12CCC(=O)CC1CCCC2=O (stereo partly drawn)	9.9%	-10.8%	6.4%	24.1%	-6.7%	19.8%
NC(CCC(N)C(=O)c1ccccc1)C(=O)c1ccccc1 (stereo not drawn)	-12.2%	-7.75%	4.35%	6.8%	-8.8%	11.7%
O=C1/C(=C/c2ccc(Cl)cc2)CCC1CCN1CCOCC1 (stereo not drawn)	46.9%	40.5%	51.2%	60%	41.2%	59.2%
Nc1nc(N)c(-c2ccc(Cl)c(Cl)c2)c(COc2cccc3ccccc23)n1	98.7% (active)	99% (active)	99.2% (active)	96.5% (active)	98.1% (active)	98.7% (active)
Oc1ccc(-c2cc(-c3cc(-c4ccc(O)cc4)no3)on2)cc1	-1.95%	-3.5%	-10.8%	-11.7%	-32.3%	-7.1%
CC1CN(C(=S)Nc2ccccc2)CCN1C(=S)Nc1ccccc1 (stereo not drawn)	-9%	8.7%	6.3%	-42.9%	0.5%	-7.6%
O=C1C=C(Nc2ccc3ccccc3c2[N+](=O)[O-])c2ccccc2C1=O	27.2%	17.4%	8.05%	-16.4%	23.2%	7.1%
CC(=O)NC1CCC2CCCCC2C1 (stereo not drawn)	15.7%	-3.15%	-8.75%	-61%	32.1%	-17.9%
COC(=O)C1O[C@H]1c1cccc[n+]1[O-] (mixture of isomers)	-0.3%	-3.15%	5.7%	11.8%	-8.2%	-0.9%
S=C1N(c2ccc(Br)cc2)C2=Nc3ccccc3SC(=C2N=Nc2ccccc2)N1c1ccc(Cl)cc1	-13.6%	20.9%	-8.8%	14.5%	-1.15%	-3%
CC(C)(C)n1c(=O)n(C(=O)C(Cl)(Cl)Cl)n(C(=O)C(Cl)(Cl)Cl)c1=O	-13.8%	-16.6%	-14.6%	19.1%	-10.3%	-4.45%
